In PubChem BioAssay AID1159580 (chemical genetic matrix, 2015):
The whole screen tested about 5,500 compounds, of which about 2,000 (36%) were called active. Inconclusive results (about 18%) are left out. Rule as the data show it: active = normalized growth mostly below about 0.91 (no sharp cut-off); inconclusive = no clear call, values can overlap the other calls; inactive = mostly above about 0.92. The list shows a part of the results.

Assay: chemical genetic growth profiling, strain panel (AID 1159580);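 also: tested at 20 µM; growth read once vehicle control cultures reached saturation at 30 °C; 1 = growth at the plate median or of vehicle wells; lower values mean less growth of the strain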
Settings: S. cerevisiae deletion strains, growth OD

Measured: normalized growth

CN(C)C1C(=O)C(C(N)=O)=C(O)C2(O)C(=O)C3=C(O)c4c(O)ccc(Cl)c4C(O)C3CC12 (centres undefined)
inactive: locus YAL040C, strain CLN3, active compounds read low 1 | locus YCL061C, strain MRC1 (second series), active compounds read low 1 | locus YDR150W, strain NUM1, active compounds read low 0.997 | locus YDR363W, strain ESC2, active compounds read low 1 | locus YER002W, strain NOP16, active compounds read low 1 | locus YGR078C, strain PAC10, active compounds read low 0.989 | locus YJR075W, strain HOC1, active compounds read low 0.999 | locus YMR307W, strain GAS1, active compounds read low 0.978 | locus YNL175C, strain NOP13, active compounds read low 1.02 | locus YNL197C, strain WHI3, active compounds read low 0.979 | locus YNL224C, strain SQS1, active compounds read low 0.996 | locus YNL322C, strain KRE1, active compounds read low 0.995 | locus YOR083W, strain WHI5 (second series), active compounds read low 0.995 | locus YPL241C, strain CIN2, active compounds read low 1.01
